From paper PMC4336329 (PLoS ONE, 2015) come the findings set out here.

About 14,000 (4.5%) of roughly 310,000 compounds showed an effect of 50% or more. Effects have a minus sign here. For the sample, strong results were picked, then their nearest neighbours and some compounds at random.
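Note: peak tail current of the secondary pulse compared with the same well before compound.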

The target of the experiment is human ether-à-go-go-related gene (hERG) potassium channel (human, UniProt Q12809). Nature of the experiment: primary screen, population patch clamp on CHO cells stably expressing hERG; higher = less effect of the substance.
human ether-à-go-go-related gene (hERG) potassium channel, sequence (Q12809 whole entry, looked up): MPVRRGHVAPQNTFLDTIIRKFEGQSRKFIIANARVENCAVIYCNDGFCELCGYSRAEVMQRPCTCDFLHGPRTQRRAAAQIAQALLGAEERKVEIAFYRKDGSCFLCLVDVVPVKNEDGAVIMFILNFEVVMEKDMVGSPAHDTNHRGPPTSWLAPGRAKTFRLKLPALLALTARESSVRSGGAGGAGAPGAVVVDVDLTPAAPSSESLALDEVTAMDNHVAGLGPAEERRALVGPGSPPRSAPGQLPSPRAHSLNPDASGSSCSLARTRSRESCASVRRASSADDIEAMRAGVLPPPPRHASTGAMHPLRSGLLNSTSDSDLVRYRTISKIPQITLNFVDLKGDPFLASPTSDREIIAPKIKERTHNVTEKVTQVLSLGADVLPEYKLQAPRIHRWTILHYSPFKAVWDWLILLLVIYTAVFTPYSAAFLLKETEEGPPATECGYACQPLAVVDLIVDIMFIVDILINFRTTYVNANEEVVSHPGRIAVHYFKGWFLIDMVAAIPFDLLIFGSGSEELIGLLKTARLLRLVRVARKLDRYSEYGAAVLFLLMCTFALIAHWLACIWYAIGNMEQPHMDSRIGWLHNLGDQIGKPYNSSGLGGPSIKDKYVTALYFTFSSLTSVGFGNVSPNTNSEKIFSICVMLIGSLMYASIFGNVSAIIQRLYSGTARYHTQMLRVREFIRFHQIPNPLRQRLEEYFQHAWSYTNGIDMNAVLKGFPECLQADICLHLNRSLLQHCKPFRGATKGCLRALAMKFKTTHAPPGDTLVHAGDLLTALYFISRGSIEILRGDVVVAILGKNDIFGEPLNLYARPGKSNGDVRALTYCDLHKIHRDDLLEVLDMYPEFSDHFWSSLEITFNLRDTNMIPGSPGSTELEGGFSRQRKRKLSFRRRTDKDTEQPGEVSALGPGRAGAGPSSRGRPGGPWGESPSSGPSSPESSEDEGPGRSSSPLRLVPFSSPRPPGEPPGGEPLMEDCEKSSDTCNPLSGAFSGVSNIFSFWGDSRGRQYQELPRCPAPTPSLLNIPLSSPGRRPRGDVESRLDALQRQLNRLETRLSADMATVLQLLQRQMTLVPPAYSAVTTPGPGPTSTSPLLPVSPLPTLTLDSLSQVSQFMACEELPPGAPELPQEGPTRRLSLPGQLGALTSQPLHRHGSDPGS
Regarding `COc1ccc(NC(=O)c2ccc(OC)cc2)cc1`, the “hERG current change (%, negative = inhibition) at 10uM” value is listed as -30%.

For `COc1ccc(N2CCN(CCC(N)=O)CC2)cc1`, the “hERG current change (%, negative = inhibition) at 10uM” value came out at 3.39%.

With `COc1ccc(O)c(CN2CCN(CCCc3ccccc3)C(CCO)C2)c1` (stereo not drawn), the “hERG current change (%, negative = inhibition) at 10uM” value is -68.2%.

With `Cc1cc(C)nc(/N=C(\N)Nc2ccc([N+](=O)[O-])cc2)n1`, the “hERG current change (%, negative = inhibition) at 10uM” value came to -25%.

Take `Cc1ccc(C)c(CN2CCC(n3nccc3NC(=O)C3CCCC3)CC2)c1`: the “hERG current change (%, negative = inhibition) at 10uM” value is -69.9%.

Consider `Clc1cc(Cl)cc(Nc2ncn[nH]2)c1`, for which the “hERG current change (%, negative = inhibition) at 10uM” value is reported as -8.8%.

Consider `O=C(CSc1ccc([N+](=O)[O-])cc1)NCC1CCCCC1`, for which the “hERG current change (%, negative = inhibition) at 10uM” value is listed as -15%.

As for `Cc1ccc(O)c(-c2cc(C(=O)Nc3c(C)n(C)n(-c4ccccc4)c3=O)[nH]n2)c1`, the “hERG current change (%, negative = inhibition) at 10uM” value turned out to be 8.4%.

Regarding `CCc1nnc(NS(=O)(=O)c2ccc(N=Cc3c(C)[nH]n(-c4cccc(Cl)c4)c3=O)cc2)s1`, the “hERG current change (%, negative = inhibition) at 10uM” value is given as 10.4%.

Turning to `COc1cccc(N=C2SC(C(=O)Nc3ccc(F)cc3)CC(=O)N2C)c1` (stereo not drawn), the “hERG current change (%, negative = inhibition) at 10uM” value is reported as -11%.

As for `COc1ccc2[nH]c(=O)c(CN(Cc3cccs3)C(=S)Nc3ccccc3)cc2c1`, the “hERG current change (%, negative = inhibition) at 10uM” value is 16.7%.

`O=C(COc1ccccc1)OC(C(=O)c1ccccc1)c1ccccc1` (stereo not drawn): the “hERG current change (%, negative = inhibition) at 10uM” value is 16.5%.

As to `COc1ccc(/C=C(/NC(=O)c2ccccc2)C(=O)NCc2ccco2)cc1`, the “hERG current change (%, negative = inhibition) at 10uM” value is reported as 27%.

As to `COc1ccccc1CCNC(=O)C(C)n1nc(C)c2c(C)n(-c3ccccc3)nc2c1=O` (stereo not drawn), the “hERG current change (%, negative = inhibition) at 10uM” value is listed as -12.3%.

With `CC(C)(C)n1nnnc1C(c1ccc(C(F)(F)F)cc1)N(Cc1ccc(F)cc1)Cc1ccco1` (stereo not drawn), the “hERG current change (%, negative = inhibition) at 10uM” value was 8.86%.

Take `O=c1nc(SCc2cccc(C(F)(F)F)c2)nc2ccccn12`: the “hERG current change (%, negative = inhibition) at 10uM” value was -37%.

For the molecule `COc1ccc(NC(=O)CSc2nc3ccccc3c(=O)n2CCNC(C)=O)c(OC)c1`, the “hERG current change (%, negative = inhibition) at 10uM” value is reported as -25.1%.

For the molecule `COC(=O)CCc1nc2c(C#N)c(-c3ccc(Cl)cc3)ccn2n1`, the “hERG current change (%, negative = inhibition) at 10uM” value is on record as -2.07%.

`CCCN(CC(=O)Nc1ccccc1C)C(=O)CCl`: the “hERG current change (%, negative = inhibition) at 10uM” value is -0.969%.

On to `CCOCc1c(C(=O)NCc2ccccc2CN2CCCC2)oc2ccccc12`, for which the “hERG current change (%, negative = inhibition) at 10uM” value is -72%.

As for `COc1ccc(C(=O)C2CCCN(Cc3cccn3-c3ccc(Cl)cn3)C2)c(OC)c1` (stereo not drawn), the “hERG current change (%, negative = inhibition) at 10uM” value is -76%.

Take `CC1CCN(S(=O)(=O)c2ccc3c(c2)N(CC(=O)NCCCN(Cc2ccccc2)C(C)C)C(=O)CO3)CC1`: the “hERG current change (%, negative = inhibition) at 10uM” value is listed as -62.5%.

For the molecule `CC(Oc1ccc(Br)cc1)C(=O)O/N=C(\N)c1ccncc1` (stereo not drawn), the “hERG current change (%, negative = inhibition) at 10uM” value is 5.16%.

Turning to `CCCn1c(=O)c2sccc2n2c(CCCC(=O)NCc3cccnc3)nnc12`, the “hERG current change (%, negative = inhibition) at 10uM” value is given as 19.2%.

Regarding `O=C(N/N=C/c1ccc(OC2CSC2)cc1)c1ccccc1`, the “hERG current change (%, negative = inhibition) at 10uM” value was -13.6%.

Regarding `CC1(C)CC(NC(=O)C(F)(F)F)CC(C)(C)N1OC(=O)c1ccco1`, the “hERG current change (%, negative = inhibition) at 10uM” value amounted to 1.13%.

On to `Cc1ccc(NC(=O)c2ccc(NCCN)c([N+](=O)[O-])c2)cc1Cl`, for which the “hERG current change (%, negative = inhibition) at 10uM” value is on record as -14.3%.

Regarding `CCOC(CNC(=O)c1ccc2c(c1)ncn2-c1ccccc1OC)OCC`, the “hERG current change (%, negative = inhibition) at 10uM” value is listed as 2.14%.

For `CCOC(=O)C1(Cc2cccc(F)c2)CCN(Cc2cnc(C)s2)CC1`, the “hERG current change (%, negative = inhibition) at 10uM” value is reported as -2.73%.

With `CCc1nc2c3cnn(-c4cc(Cl)ccc4C)c3ncn2n1`, the “hERG current change (%, negative = inhibition) at 10uM” value came out at 5.24%.

For `CN1CCC(=O)N([C@H](CSc2ccccc2)Cc2ccccc2)CC1`, the “hERG current change (%, negative = inhibition) at 10uM” value is on record as -45.8%.

Turning to `O=c1c2cc(Cl)ccc2nc(-c2ccccc2Cl)n1O`, the “hERG current change (%, negative = inhibition) at 10uM” value came to 16.4%.

As to `CCCn1ccnc1SC(C)C(=O)Nc1c(C)n(C)n(-c2ccccc2)c1=O` (stereo not drawn), the “hERG current change (%, negative = inhibition) at 10uM” value came to 16.9%.

As to `CC(C)S(=O)(=O)N1CCN(c2ccnc3cc(Cl)ccc23)CC1`, the “hERG current change (%, negative = inhibition) at 10uM” value is on record as -71.6%.

Take `O=C(COc1ccc2oc(-c3ccccc3)cc(=O)c2c1)Nc1ccccc1`: the “hERG current change (%, negative = inhibition) at 10uM” value amounted to -2.43%.

As to `COc1ccc2c(c1)c(CC(=O)O)c(C)n2C(=O)c1ccc(Cl)cc1`, the “hERG current change (%, negative = inhibition) at 10uM” value is listed as 6.45%.

Consider `Cc1ccc(S(=O)(=O)/N=C(/Nc2ccc(F)cc2F)c2ccccc2)cc1`, for which the “hERG current change (%, negative = inhibition) at 10uM” value was 12.9%.

As for `Cc1ccc(-c2nnc(N3CCN(C(=O)COc4cccc(C)c4)CC3)c3ccccc23)cc1`, the “hERG current change (%, negative = inhibition) at 10uM” value is -54.6%.

Take `O=c1c(Oc2ccccc2F)coc2cc(OCc3cnn(-c4ccccc4)c3)ccc12`: the “hERG current change (%, negative = inhibition) at 10uM” value is reported as -55%.

As for `O=C(NCCN1CCCCC1)c1ccco1`, the “hERG current change (%, negative = inhibition) at 10uM” value came to 7.02%.

Turning to `O=C(NCC1CCCN(C(=O)c2cscn2)C1)c1ccc(-c2ccccc2)cc1` (stereo not drawn), the “hERG current change (%, negative = inhibition) at 10uM” value is recorded as -15.1%.

For `Cc1nn(CC(=O)N2CCCCCC2)c(=O)c2cc3occc3n12`, the “hERG current change (%, negative = inhibition) at 10uM” value was determined as 14.6%.

Consider `C=CCn1c(SCC(=O)Nc2ccc(C(=O)O)cc2)nnc1-c1cccnc1`, for which the “hERG current change (%, negative = inhibition) at 10uM” value was 34.6%.

For the molecule `COC(=O)c1cc2c(ccn2C)n1C`, the “hERG current change (%, negative = inhibition) at 10uM” value was 19.5%.

On to `CCCc1ncc(CN2CCC(C(=O)Nc3cccc(-c4cscn4)c3)CC2)cn1`, for which the “hERG current change (%, negative = inhibition) at 10uM” value is -34.9%.
